# ChEMBL document CHEMBL3988442, “University of Dundee, Small-Polar-MMV Screening Library” (2021)
# About 13,000 (27%) of roughly 48,000 compounds showed an effect of 50% or more. Some of the results follow.
# Tested on: Wolbachia pipientis
# Assay: Anti-Wolbachia Cell-Based Screen
# Format: functional
# Set-up: scale not given: in the data most compounds retested in dose-response had high values
# Details: 5 µM
row,SMILES,Percent Effect [%]
1,CN(Cc1ccoc1)C(=O)C1CC(=O)N(Cc2ccncc2)C1 (centres undefined),3.123
2,CC(=O)NC1CCCN(C(=O)NCc2ccc(-c3ccn[nH]3)cc2)C1 (centres undefined),11.01
3,Cc1nccn1-c1cc(CNS(=O)(=O)N2CCCC(C)C2)ccn1 (centres undefined),1.62
4,O=C(CC1CN(Cc2ccccc2)CCO1)NC1CCCC1 (centres undefined),4.16
5,Cc1ccnc(C(NC(=O)c2oc(C)nc2C)C2CC2)n1 (centres undefined),-17.11
6,CC(C)c1cc(C(=O)N2CCN(c3cccc(C(=O)O)c3)CC2)n(C)n1,1.445
7,CCc1nc2n(n1)CC(NCc1nc3ccccc3nc1C)CC2 (centres undefined),-12.92
8,Cc1n[nH]c(C2CN(C(=O)c3cnc[nH]3)CCO2)n1 (centres undefined),-6.3
9,CCc1ccsc1C(=O)NC(Cc1ccccc1)C(N)=O (centres undefined),1.098
10,CCOC(=O)c1nnc2ccccc2c1N1CCN(C(C)C)CC1,-0.1532
11,CCN(Cc1cccs1)S(=O)(=O)N(C)C(C)C,15.86
12,COc1ccc2nnc(CCCC(=O)NCc3cccn3C)n2n1,11.78
13,Cc1ccc2c(c1)SCC(=O)N2Cc1noc(C2CCCO2)n1 (centres undefined),109.6
14,COC[C@H]1CCCN1c1nccc(-c2cnn(-c3ccccc3C)c2)n1,94.7
15,Cn1ccc2c(-c3nccc(N)n3)ccnc21,-30.17
16,Cc1cc(-n2cncn2)ccc1C(=O)N(C)CC(F)(F)C(F)(F)F,-10.14
17,COc1ccc(CN2CCOC(CCc3ccnc(N)c3)C2)cc1 (centres undefined),124.3
18,Cc1ccc(C(=O)N2CCN(CCCSCC#N)CC2)o1,-4.6
19,CCOC(=O)c1n[nH]cc1CN1CCOC(Cc2ccc(OC)cc2)C1 (centres undefined),-36.24
20,CCC1CCCN(Cc2nc3ccccc3c(=O)[nH]2)C1 (centres undefined),-14.75
21,CS(=O)(=O)N1CCN(Cc2c(O)ccc3oc4c(c23)CCCC4)CC1,-24.14
22,Cn1cnc(S(=O)(=O)NCC2(O)CCc3ccccc3C2)c1 (centres undefined),-0.2896

row,SMILES,Percent Effect [%]
1,CCn1c(C)nnc1CN(C)C1CCN(CCOc2ccccc2)C1 (centres undefined),149.5
2,CC(C)C(C(=O)N(C)C)c1cccc(Cl)c1 (centres undefined),-9.046
3,CCn1cc(CN2CCCN(C(=O)c3cccn3C)CC2)cn1,145.7
4,Cn1c(NC(=O)CNC(=O)C2CCCC2)nc2cc(Cl)ccc21,10.58
5,Cn1nnc2c1CCN(Cc1ccncc1)C2COCc1ccccc1.O=C(O)C(F)(F)F.O=C(O)C(F)(F)F (centres undefined),7.235
6,O=C(Cn1c(=O)n(Cc2ccco2)c2ncccc21)NC1CCCCC1,-5.913
7,CN1CCC(c2cncc(C(=O)NCc3ccc(F)cc3)n2)CC1,172.3
8,COc1ccc2c(ccn2CCC(=O)Nc2nc[nH]n2)c1,112.1
9,COC(=O)c1ccc(NC2CCN(CC(F)(F)F)C2=O)cc1C (centres undefined),4.628
10,CCOc1cc(NC(=O)C2CC(=O)N(c3cccc(OC)c3)C2)ncn1 (centres undefined),-2.704
11,COc1cccc2c1OCC(C(=O)N1CCN(S(=O)(=O)N(C)C)CC1)C2 (centres undefined),-34.53
12,CCC[C@H]1CN(CCS(C)(=O)=O)C[C@@H]1NC(=O)c1ccccn1,20.97
13,Cc1cc(C)c2c(c1)C(NC(=O)CSCC(N)=O)CCO2 (centres undefined),-11.46
14,CC(=O)N1CCC(NCc2cccnc2N(C)Cc2ccccc2)CC1,-20.17
15,CCc1cnc(CN(C)C2CCN(c3sccc3C#N)C2=O)s1 (centres undefined),1.692
16,Cc1noc(C)c1CNC(=O)N1CCN(CC2CC2)CC1,-3.03
17,Cc1ccc(NC2CCN(C(=O)c3cc[nH]n3)CC2)nn1,-5.889
18,CC(=O)N(C)Cc1ncn2c1CN(C(=O)C1CCCO1)CCC2 (centres undefined),106.4
19,O=C(c1cnnn1-c1ccccc1)N1CCCC(c2ccn[nH]2)C1 (centres undefined),106
20,CS(=O)(=O)N1CC2(CCN(Cc3ccccn3)C2)Cc2ccccc21 (centres undefined),111
21,O=C(Nc1cccc(C(F)(F)F)c1)C1CC(=O)N(Cc2ccccn2)C1 (centres undefined),6.876
22,Cc1ncsc1C(=O)Nc1ccccn1,113.7

row,SMILES,Percent Effect [%]
1,COCC(Nc1ncnc2sc(C)c(C)c12)c1ccnn1C (centres undefined),-1.475
2,CC(NC(=O)N(C)C1CC1)c1ccc(Oc2cccnc2)c(F)c1 (centres undefined),100.6
3,O=C(c1ncccn1)N1C[C@@H]2COC[C@]2(c2nnc(C3CC3)o2)C1,-0.5118
4,CS(=O)(=O)c1cccc(Cl)c1C(=O)NCCN1C(=O)CCC1=O,-4.304
5,CCc1ccc(CNc2ccccc2CN2CCC(O)CC2)o1,-8.641
6,C[C@@H]1CN2C[C@H](O)CC2CN1Cc1ccc2nccnc2c1 (some centres undefined),113.8
7,CCCNc1ncc(C2CC(=O)NCc3nc4ccccn4c32)cn1 (centres undefined),19.88
8,COCCc1ncc(CN2CCC3(CCCN(CC4CC4)C3)C2)cn1 (centres undefined),106.1
9,Cc1cc(C(=O)N2CCc3c(ncnc3N3CCOCC3)C2)[nH]n1,-12.68
10,CCOCc1nnc(NCc2cccc(C)c2)o1,-20.23
11,Cc1cc(C(F)(F)F)cc(N2CCC3(CCC(=O)N(CCO)C3)CC2)n1,8.685
12,COc1cccc2c1N(Cc1nc(C3CC3)no1)CCC2,-12.66
13,CN1CCCN(C(=O)c2cnsn2)c2cc(F)ccc21,119.4
14,CCCn1ncc(C(=O)N2CCN(C(=O)c3ccc[nH]3)CC2)c1C,2.425
15,CSc1ncc(C(=O)N2CCC(O)(CN3CCOCC3)C(C)(C)C2)cn1 (centres undefined),-3.216
16,CCN(CC)CCNc1c(-c2ccccc2)c(=O)c1=O,104.3
17,N#Cc1cccnc1NCCNC(=O)NCCSC(F)(F)F,18.52
18,CCC(CC)C(=O)NCCc1ccn(-c2ccccc2)n1,133.4
19,O=C1NCCN1C1CCN(Cc2coc(-c3ccccc3)n2)CC1,93.32
20,CNC(=O)c1cc2c(nc1N(C)C)CCN(c1ncc(C)cn1)CC2.O=C(O)C(F)(F)F,101.6
